PubChem BioAssay (Tox21)
Activity calls are given as the source filed them. Calls come from the whole dose curve; as a rule, active = well fitted activation curve with a large enough effect in the repeat runs; inconclusive = weak or mixed curves; inactive = flat fitted curve, though single readings scatter.

experiment: Caspase-3/7 induction in CHO-K1 cells by small molecules, qHTS assay (AID 1346980); settings: CHO-K1 caspase-3/7 induction, Caspase-Glo luminescence, 17 h; series mostly up to 92.4 µM; caspase-3/7 activation: at the top concentration; note: nearly all actives have a fitted effect of over 15% in size
Description: National Center for Advancing Translational Sciences [NCATS]
NIH Chemical Genomics Center [NCGC]
U.S. Environmental Protection Agency [EPA]
National Institutes of Environmental Health Sciences [NIEHS]
National Toxicology Program [NTP]
Apoptosis is a process of programmed cell death and plays a central role in the development of multicellular organisms. It is a highly regulated process and induces cell death by activating caspases, which are the members of cysteine aspartic acid-specific protease (caspase) family. Caspases involved in apoptosis are classified by their mechanism of action as initiator caspases (caspase-2, -8, -9 and -10) and executioner caspases (caspase-3, -6, and -7). Inhibition of apoptosis results in number of cancers, autoimmune diseases, inflammatory diseases and viral infection. To identify small molecule compounds that induce apoptosis, a homogeneous, luminescent Caspase-Glo 3/7 assay was used. Wild type CHO-K1 cells were used to screen Tox21 libraries for identifying caspase-3/7 activity inducers.
CHO-K1 cells were dispensed at 1,500 per well in 5uL of culture medium into white solid bottom 1536-well plates (Corning Life Sciences, Corning, NY) using a Multidrop Combi (Thermo Scientific, Waltham, MA) dispenser. The assay plates were incubated at 37 C and 5% CO2 for 5hr, and then 23nL of compounds dissolved in DMSO and positive control were transferred using a Pintool station (Wako, San Diego, CA). The assay plates were incubated at 37C and 5% CO2 for 17hr. For caspase-3/7 activity read, 4uL of Caspase-Glo 3/7 reagent (Promega Corporation, Madison, WI) was added to each well of the assay plates using Flying Reagent Dispenser (FRD, Aurora Discovery, San Diego, CA) and incubated the assay plates at room temperature for 30min. The luminescence signal was quantified using a ViewLux plate reader (Perkin Elmer, Shelton, CT).
% is set by controls: 0 for no effect and ±100 for the full control effect; potency is the fitted concentration of half-maximal effect.

| Compound | caspase-3/7 activation | Potency |
| --- | --- | --- |
| OCC(Br)CBr (stereo not given) | -0.285% (inactive) | – |
| CSSC | 0.77% (inactive) | – |
| CCOP(=O)(Sc1ccccc1)Sc1ccccc1 | -0.67% (inactive) | – |
| CNC(=O)CSP(=O)(OC)OC | 0.207% (inactive) | – |
| NC(=O)C(Cl)Cl | 0.774% (inactive) | – |
| Cc1cc(C2CC2)nc(Nc2ccccc2)n1 | -2.2% (inactive) | – |
| CC(C)Br | 0.391% (inactive) | – |
| C#CC1(O)CCCCC1 | -0.774% (inactive) | – |
| Brc1cccc(-c2ccccc2)c1 | -0.089% (inactive) | – |
| CO/N=C(/C1=NOCCO1)c1ccccc1Oc1ncnc(Oc2ccccc2Cl)c1F | -3.57% (inactive) | – |
| O=[N+]([O-])c1ccccc1-c1ccccc1 | 0.11% (inactive) | – |
| CCN(CC)CCc1c[nH]c2ccccc12 | -0.322% (inactive) | – |
| COc1ccc2[nH]cc(CCN(C(C)C)C(C)C)c2c1 | 0.256% (inactive) | – |
| CCCCc1ccccc1 | -0.562% (inactive) | – |
| CCN(CC)Cc1nccn1-c1ccc([N+](=O)[O-])cc1C(=O)c1ccccc1Cl | -0.464% [at 42.5 µM] (inactive) | – |
| CC(=O)[O-].CC(=O)[O-].CC(=O)[O-].[Sb+3] | -0.0038% [at 3.27 µM] (inactive) | – |
| O=Cc1ccccc1 | -0.0934% (inactive) | – |
| CC(=O)C(Cl)C(=O)N(C)C (stereo not given) | 0.665% (inactive) | – |
| O.O.O.O.O.O.O.O=S(=O)([O-])[O-].[Co+2] | -3.39% (inactive) | – |
| BrCCCBr | -1.47% (inactive) | – |

| Compound | caspase-3/7 activation | Potency |
| --- | --- | --- |
| O=c1c2ccccc2c(=O)c2c1cc(Cl)c1[nH]c3c([nH]c12)c(Cl)cc1c(=O)c2ccccc2c(=O)c13 | -0.507% (inactive) | – |
| O=c1[nH]c2cc(Cl)ccc2n1C1CCNCC1 | 0.406% [at 42.5 µM] (inactive) | – |
| Cc1nn(-c2cc(NS(C)(=O)=O)c(Cl)cc2Cl)c(=O)n1C(F)F | 0.102% (inactive) | – |
| CCCCCCCCCCCCCCn1cc[n+](C)c1 | – | inactive |
| [C-]1=CC=CC1.[Cl][Zr+2][Cl].c1cc[cH-]c1 | -0.0312% (inactive) | – |
| CC(Cc1ccccc1)N(C)Cc1ccco1 (stereo not given) | -1.01% [at 42.5 µM] (inactive) | – |
| O=[N+]([O-])C(Br)Br | 0.0572% (inactive) | – |
| CCC[CH2][Sn]([CH2]CCC)([CH2]CCC)[O][Sn]([CH2]CCC)([CH2]CCC)[CH2]CCC | – | 671 nM (active) |
| N#CCCl | -0.0122% (inactive) | – |
| COP(=S)(OC)Oc1ccc([N+](=O)[O-])c(C)c1 | -2.27% (inactive) | – |
| CC(Cc1ccc(O)cc1)NCC(O)c1cc(O)cc(O)c1 (stereo not given) | 0.0008% [at 42.5 µM] (inactive) | – |
| C[N+]1(C)[C@@H]2CC[C@H]1CC(OC(=O)C(CO)c1ccccc1)C2 (stereo not given in full) | -1.17% [at 42.5 µM] (inactive) | – |
| ClSC(Cl)(Cl)Cl | 0.474% (inactive) | – |
| Brc1ccc(Oc2ccc(Br)cc2Br)c(Br)c1 | -2.1% (inactive) | – |
| O=S1OCC2C(CO1)C1(Cl)C(Cl)=C(Cl)C2(Cl)C1(Cl)Cl (stereo not given) | 9.86% (inactive) | – |
| Nc1nc(N)nc(Cl)n1 | -0.044% (inactive) | – |
| CC1(C)[C@H](/C=C2\CCSC2=O)[C@@H]1C(=O)OCc1coc(Cc2ccccc2)c1 | -2.1% (inactive) | – |
| N#Cc1c[nH]cc1-c1cccc2c1OC(F)(F)O2 | 1.35% (inactive) | – |
| Cc1cc2c3c(c1)C(c1ccccc1)=N[C@@H](NC(=O)c1ccncc1)C(=O)N3CC2 | 1.47% (inactive) | – |
| O=C(N[C@@H]1N=C(c2ccccc2F)c2cccc3c2N(CC3)C1=O)c1cc2ccccc2[nH]1 | 0.0619% [at 42.5 µM] (inactive) | – |
